The supplement of paper PMC6555819

Experiments:
Assay in all cases: PBM binding z-score (relative to random genomic background probes); higher = stronger binding; sequences stand for … in GC…GCGATTGACAGCGTAGAATGAAGG
[1] = tested on: RARb homodimer (NR concentration 270 nM)
How it was run: (§1)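 Custom Agilent 4×180K protein-binding microarrays carried double-stranded probes, each with a 34-nt variable region. These regions held direct-repeat seeds, single-nucleotide variants, half-site ablations and random human genomic background sequences. Ligand-free nuclear receptor dimers were incubated on the arrays for 1 h, antibodies against each partner (one per run) detected binding, and scanned fluorescence was regression-normalized. Binding z-scores take the random background probes as reference.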

[2] = tested on: RARg:RXRa (NR concentration 270 nM, RXRa partner concentration 90 nM)
How it was run: as §1

[3] = tested on: RARg homodimer (NR concentration 270 nM)
How it was run: as §1

[4] = tested on: RXRa DBDmut IVT, anti-RXR (DBD mutation: RXRa K156A/R161A, NR concentration 90 nM)
How it was run: as §1

[5] = tested on: RXRa homodimer (NR concentration 180 nM)
How it was run: as §1

[6] = tested on: THRa:RXRa (NR concentration 90 nM, RXRa partner concentration 90 nM)
How it was run: as §1

[7] = tested on: THRa homodimer (NR concentration 90 nM)
How it was run: as §1

[8] = tested on: VDR homodimer (NR concentration 270 nM)
How it was run: as §1

Sequence	PBM binding z-score [1]	PBM binding z-score [2]	PBM binding z-score [3]	PBM binding z-score [4]	PBM binding z-score [5]	PBM binding z-score [6]	PBM binding z-score [7]	PBM binding z-score [8]
GCCGCTAGGTCAGGTTGGTCAGCTAACGGGTACG	2.77	2.62	3.67	0.508	1.1	1.81	0.524	0.312
CAAACTTGGTCAAAGGTCAAAGTCGAGCCAACCA	4.86	7.37	6.36	1.58	8.93	3.89	0.672	2.28
GCTTACCGGTCAAAGGTTATAGCATGAATAGAAT	2.62	5.63	3.54	0.541	5.37	2.2	-0.177	0.217
ATCGAAAGGTCGAAGAGGTGAGTATACACCGTTT	2.74	4.11	4.08	0.936	4.41	2.73	-0.077	0.745
CCAGACAGGTGAAAGGTAACTTAGTCTGGTACGC	0.975	1.23	0.78	0.208	2.05	0.818	-0.205	-0.23
TCTGCTAGGTCAGTTGGTCAACTAACGAGCTGCC	2.71	2.82	3.64	0.186	1.03	1.43	-0.321	-0.774
CGTCCAAGGTCAAGGCTAGGTCAGTGAAAGCATT	4.89	7.82	7.4	3.43	6.77	4.49	3.29	2.58
CGTCCAAGGTCAATGCTAGGTCAGTGGAAGCATT	4.74	7.51	6.88	3.57	4.86	4.32	2.84	3.57
CTCGAAAGGTCGGTTGAGGTGAGTATCCGGATAA	2.38	2.82	2.94	0.858	2.31	5.01	1.34	0.136
TAGCCTAGGTCAGATCGGGCCAGTATTCGCTATA	2.1	2.86	3.71	-0.442	1.37	4.14	-0.138	-0.518
AGAACGAGGTTACCAAAGATCAGGGAAACGCTTG	0.645	1.94	1.91	0.737	2.66	2.31	0.23	0.242
CCTTACGGGTCACTGACTGGTTATAGCATTTGGA	3.06	5.04	4.61	1.84	4.93	2.52	0.498	1.03
TCATCTAGGTAAACAGGTGAAAGTCCGTAAGTTA	0.582	0.394	0.147	1.26	0.645	0.888	0.459	0.0533
GAAACGAGGGCAAAGTTGATAGCATCTGTCGACG	1.33	2.11	1.58	2.66	2.3	1.57	-0.284	1.13
AGAGACAGGTGATGAAGGTAACTCAGGCTATCAT	0.746	0.284	0.541	-0.709	0.56	1.25	0.485	0.0584
CAAACTAGGCCAAGAGGTCAAAGTCCGCTTCCCG	4.79	5.84	5.21	2.07	6.52	3.75	1.81	3.94
TAGACTAGGTCATTCAGGGGCCAGTATAGAAAGC	3.07	5.47	4.47	1.33	2.82	3.29	0.816	1.63
ACTAGCAGGCCAAGTTTGGGTCACTAAAACAAAG	2.17	2.1	1.53	-0.281	0.88	2.52	0.917	0.383
ATATGTAGGTTATTGGGTCATTCAGTTTGCGCAT	3.06	3.09	2.45	1.61	2.89	2.85	2.41	3.17

Sequence	PBM binding z-score [1]	PBM binding z-score [2]	PBM binding z-score [3]	PBM binding z-score [4]	PBM binding z-score [5]	PBM binding z-score [6]	PBM binding z-score [7]	PBM binding z-score [8]
CCGACAGGGGCAGAAAGGTTACCATACCATCCGG	2.48	1.84	1.71	-0.361	1.99	1.14	-0.126	0.344
ATCTCTGGGTAAAAGTTCAGTGAATCCCGAGGAT	2.6	2.36	2.45	0.812	1.69	0.969	-0.0851	1.53
CGTCCAAGGTCAAGGTCAGGGAAAGAGACTCGAA	5.45	7.09	7.87	3.81	7.17	4.53	3.82	3.37
CCTGCTCGGTCATGGTCAGCTAATCTACAGTATG	1.93	1.91	2.66	0.361	0.252	0.067	-0.311	-0.527
TCATATAGGTAAACAGGTGAAAGTACGTAAGTTA	0.897	0.775	0.637	1.58	1.31	0.952	0.331	0.523
GTACCAACGTGAATAGGTCGTTGATGAGTAGGCG	0.16	0.141	0.237	-0.361	0.489	-0.22	-1.03	-0.24
TAGACTAGGTCATGCGGGCCAGTATAGTGTCGGC	2.66	3.38	4.13	0.0121	2.73	2.84	0.705	0.756
TTACCAAGGTTAAGGTCGTTGATCCCTCTGTAGA	2.57	2.63	2.31	1.41	3.4	3.73	3.45	2.83
CTCGAAAGGTCGCGCTCAGGTGAGTATACCAAAC	3.47	5.54	4.9	2.28	5.79	4.23	1.01	1.35
TTACCAAGGTGAAGGGCGTTGATCCCTCTGTAGA	0.953	0.413	0.407	-0.371	0.755	1.49	0.536	-0.115
GATACAGGGTCAGCTAGGGGCCAGAGTATGGAAA	3.52	6.94	4.94	1.25	4.43	3.62	0.639	0.774
TCTACCAGGCCAGAGGGTCACTCAAGAGGTACGG	3	3.03	2.46	0.518	2.92	1.93	0.581	0.936
ACAGACAGGTGAGTGAAGGTAACTGAGCTGGACG	0.0356	0.592	0.479	-0.622	0.511	1.75	-0.353	-0.218
ATATGTAGGTTATCGGGTCATTCACTTTGCGCAT	3.14	3.43	2.55	1.88	3.56	3.39	2.94	3.12
AGAATGAGGTTACCAAAGAGCAGGGAAACGCTTG	0.563	1.8	1.43	0.987	2.24	2.73	0.573	0.0969
GCTTACGGCTCAAAGGTTATAGCATGAATAGAAT	1.05	1.29	0.586	0.213	1.93	1.21	-0.314	-0.204
ATCGGAAGGTCGACGAGGTGAGTATACACCGTTT	1.95	2.32	2.65	0.311	2.37	3.04	0.579	0.813
TCGTGTAGATCAAGCAGGTTAAGAAAGCCTGAGT	-0.0651	-0.125	-0.344	0.445	0.247	0.168	-0.744	-0.0255
CCTACTGGACCATCAGGTCATTGATATCAACGTT	2.7	1.67	1.56	1.08	1.37	3.38	3.78	2.38

Sequence	PBM binding z-score [1]	PBM binding z-score [2]	PBM binding z-score [3]	PBM binding z-score [4]	PBM binding z-score [5]	PBM binding z-score [6]	PBM binding z-score [7]	PBM binding z-score [8]
TCTTGTCGATCAGCAGGTTAAGAAAGCTGGCCAA	0.242	-0.108	-0.509	0.615	0.217	0.316	-0.476	-0.421
ACTCGGAGGACGAAGGTCAGAGCTACGCCAGTGA	2.86	2.9	2.48	0.315	2.01	1.64	-0.396	0.109
TCTTGTAGATCAGCAGGTTACGAAAGCTGGCCAA	0.128	-0.124	-0.187	0.505	0.318	0.29	-0.291	-0.293
GCAGACAGGTGAAACGCTGGTAACTCAGGGTGGC	-0.219	0.167	-0.138	-0.318	0.612	0.209	-0.645	-0.838
CCTACTGGGCCACAAAAGGTCATTGATTCAGTGA	4.58	4.47	3.91	0.362	4.76	3.73	0.921	1.92
CCTAGCAGGCCAATCTGGGTCACTCAGGGCTTGA	2.15	0.923	1.06	0.0967	0.498	3.58	0.158	-0.303
TCTAGTTGGTCACGGAGGTCACACATGACGGGTA	4.7	4.74	4.94	1.1	4.96	3.73	2.5	3.54
CGTCCAAGGTCAATGCTAGGTCATTGAAAGCATT	4.92	7.82	7	3.83	6	4.65	3.74	4.05
ATCGAAAGGTTGAGGTGAGTATAGAGAAAGGGAA	1.24	1.39	1.25	-0.21	1.16	2.38	1.27	0.34
CCTACTGGGCCAAGTTCATTGATCAGTCAAAGCA	1.71	1.45	1.09	2.37	0.409	0.994	0.294	4.4
CCTTACGGGTCACCAGGTTATAGCACGACGAGCG	3.75	5.68	5.33	0.805	6.06	3.45	0.878	1.09
CCTACTGGGCCAAGATCATTGATCAGTCAAAGCA	-0.51	-0.246	-0.13	-0.666	-0.589	-0.314	-0.633	-0.179
CTCGAAAGGTCGGTTGTGGTGAGTATACGGATAA	1.92	2.21	2.35	1.08	1.79	2.66	0.291	0.903
TCTATTAGTTGATTGGGGCAACCGAAACAGCGGA	0.682	0.564	0.336	1.34	0.882	0.545	0.527	0.77
CGAACTTGGTCATTGACAGGACAGTGAATAGTAA	0.601	1.04	0.884	0.43	0.621	0.513	-0.107	0.11
CCTGCTTGGTCAATGGTCAGCTAAAGCAGCTCGC	0.507	-0.324	0.0947	0.0969	-0.389	-0.501	-0.238	-0.585
GCTCGGAGGACAAGGTAAGAGCTTTGTCCGTAGA	-0.035	-0.119	0.491	-0.345	-0.527	0.97	-0.444	-0.59
TCAGACAGGTGAAGGTTACTCAGGTACGCAGTCG	1.84	1.16	1.17	1.54	1.72	2.58	0.799	0.58
